# Results as given in PMC7862700, “An all-to-all approach to the identification of sequence-specific readers for epigenetic DNA modifications on cytosine”.
# How the values were obtained:
# Test in all cases: DAPPL (digital affinity profiling via proximity ligation, sequencing); 10 mM Tris-HCl pH 7.5, 50 mM NaCl, 1 mM DTT, 4% glycerol, room temperature, 30 min; GST-TFs on glutathione beads, 16-mer random dsDNA library, 0.1% formaldehyde crosslink after washing; high values mean tight binding
# [1] = target: T1, FLI1 (Homo sapiens, UniProt Q01543 1-452); settings: protein: recombinant; tags: N-terminal GST; dsDNA, one strand shown
# T1 sequence: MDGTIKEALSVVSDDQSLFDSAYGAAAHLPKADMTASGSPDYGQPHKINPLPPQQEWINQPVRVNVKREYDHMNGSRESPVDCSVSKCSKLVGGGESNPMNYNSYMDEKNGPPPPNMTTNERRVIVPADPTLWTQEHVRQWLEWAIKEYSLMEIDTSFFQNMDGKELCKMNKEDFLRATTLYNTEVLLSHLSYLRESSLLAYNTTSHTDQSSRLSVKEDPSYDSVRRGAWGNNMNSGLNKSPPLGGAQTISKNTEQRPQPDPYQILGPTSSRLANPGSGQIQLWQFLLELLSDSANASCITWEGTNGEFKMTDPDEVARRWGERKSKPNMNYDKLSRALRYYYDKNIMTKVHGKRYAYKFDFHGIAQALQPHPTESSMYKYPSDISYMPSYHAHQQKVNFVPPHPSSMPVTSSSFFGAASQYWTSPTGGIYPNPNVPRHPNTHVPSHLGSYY
# Outline: (§1)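 Binding signal is given per hexamer as its read frequency for a factor divided by its frequency in the tag-only sample. GST-fused human transcription factors were expressed in yeast, captured on glutathione beads, barcoded with DNA and pooled with that sample, then incubated with 200 nmole of a 16-mer random double-stranded DNA library in Tris/NaCl/DTT/glycerol buffer for 30 min at room temperature. The pools were then washed, crosslinked, proximity-ligated, amplified by PCR and sequenced on an Illumina NextSeq500.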
# [2] = target: T2, ELK1 (Homo sapiens, UniProt P19419 1-428); settings: protein: recombinant; tags: N-terminal GST; dsDNA, one strand shown
# T2 sequence: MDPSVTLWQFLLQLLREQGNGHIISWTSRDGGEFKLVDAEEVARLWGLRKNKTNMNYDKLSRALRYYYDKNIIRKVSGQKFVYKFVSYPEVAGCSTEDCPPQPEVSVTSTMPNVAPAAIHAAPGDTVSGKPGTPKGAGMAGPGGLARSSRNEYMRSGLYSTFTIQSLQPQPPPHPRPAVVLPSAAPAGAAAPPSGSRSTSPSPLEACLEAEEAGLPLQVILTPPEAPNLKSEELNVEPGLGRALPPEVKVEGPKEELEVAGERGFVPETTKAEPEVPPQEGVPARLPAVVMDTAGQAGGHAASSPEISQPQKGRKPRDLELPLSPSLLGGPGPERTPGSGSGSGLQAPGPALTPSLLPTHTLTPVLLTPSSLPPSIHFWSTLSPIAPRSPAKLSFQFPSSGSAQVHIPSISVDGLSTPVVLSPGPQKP
# Outline: as §1
# [3] = target: T3, GABPA (Homo sapiens, UniProt Q06546 1-454); settings: protein: recombinant; tags: N-terminal GST; dsDNA, one strand shown
# T3 sequence: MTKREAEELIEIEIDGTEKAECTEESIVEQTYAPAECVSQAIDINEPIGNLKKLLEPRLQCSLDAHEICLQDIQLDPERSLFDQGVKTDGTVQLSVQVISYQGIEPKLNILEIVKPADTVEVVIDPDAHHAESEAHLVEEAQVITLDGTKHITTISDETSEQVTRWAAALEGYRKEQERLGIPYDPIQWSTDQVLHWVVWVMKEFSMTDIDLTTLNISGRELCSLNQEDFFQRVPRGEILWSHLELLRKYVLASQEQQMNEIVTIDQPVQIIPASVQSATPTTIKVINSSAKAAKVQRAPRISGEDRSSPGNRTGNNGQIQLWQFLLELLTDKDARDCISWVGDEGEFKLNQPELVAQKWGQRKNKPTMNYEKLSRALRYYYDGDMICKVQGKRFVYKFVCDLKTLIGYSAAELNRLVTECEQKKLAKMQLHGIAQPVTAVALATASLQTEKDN
# Outline: as §1
# [4] = target: T4, ERG (Homo sapiens, UniProt P11308 1-479); settings: protein: recombinant; tags: N-terminal GST; dsDNA, one strand shown
# T4 sequence: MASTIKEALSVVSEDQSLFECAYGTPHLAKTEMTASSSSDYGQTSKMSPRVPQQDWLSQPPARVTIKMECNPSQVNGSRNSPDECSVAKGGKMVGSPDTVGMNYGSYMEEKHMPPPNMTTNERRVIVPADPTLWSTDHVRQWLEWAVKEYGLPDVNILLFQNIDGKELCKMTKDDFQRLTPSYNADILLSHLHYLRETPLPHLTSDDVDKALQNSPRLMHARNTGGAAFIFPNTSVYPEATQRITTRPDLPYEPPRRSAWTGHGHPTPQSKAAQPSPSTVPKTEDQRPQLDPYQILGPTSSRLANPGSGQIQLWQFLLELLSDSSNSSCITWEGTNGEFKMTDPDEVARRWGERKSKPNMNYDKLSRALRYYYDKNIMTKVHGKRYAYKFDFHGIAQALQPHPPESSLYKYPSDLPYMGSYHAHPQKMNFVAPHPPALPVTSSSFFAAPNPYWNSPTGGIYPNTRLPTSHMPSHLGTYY
# Outline: as §1
# [5] = target: ELF1 (Homo sapiens, UniProt P32519 1-619); settings: protein: recombinant; tags: N-terminal GST; dsDNA, one strand shown
# ELF1, sequence (P32519 whole entry): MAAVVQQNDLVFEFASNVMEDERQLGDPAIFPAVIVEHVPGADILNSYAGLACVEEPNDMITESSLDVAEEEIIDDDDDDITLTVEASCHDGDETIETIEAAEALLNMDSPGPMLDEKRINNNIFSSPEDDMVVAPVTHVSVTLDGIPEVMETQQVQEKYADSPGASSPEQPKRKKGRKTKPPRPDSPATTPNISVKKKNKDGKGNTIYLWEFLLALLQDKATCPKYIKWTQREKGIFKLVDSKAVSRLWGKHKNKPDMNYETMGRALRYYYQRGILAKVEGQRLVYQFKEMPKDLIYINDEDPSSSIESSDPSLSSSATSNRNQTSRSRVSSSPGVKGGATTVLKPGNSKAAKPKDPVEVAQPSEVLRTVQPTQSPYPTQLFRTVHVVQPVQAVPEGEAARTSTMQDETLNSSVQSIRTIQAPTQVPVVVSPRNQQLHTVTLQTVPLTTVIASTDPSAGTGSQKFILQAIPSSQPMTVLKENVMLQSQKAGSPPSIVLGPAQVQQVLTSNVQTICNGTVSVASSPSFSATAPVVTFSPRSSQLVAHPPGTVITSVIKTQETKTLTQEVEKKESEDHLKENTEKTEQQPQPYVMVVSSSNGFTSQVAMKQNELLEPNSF
# Outline: as §1
# [6] = target: T5, EHF (Homo sapiens, UniProt Q9NZC4 1-300); settings: protein: recombinant; tags: N-terminal GST; dsDNA, one strand shown
# T5 sequence: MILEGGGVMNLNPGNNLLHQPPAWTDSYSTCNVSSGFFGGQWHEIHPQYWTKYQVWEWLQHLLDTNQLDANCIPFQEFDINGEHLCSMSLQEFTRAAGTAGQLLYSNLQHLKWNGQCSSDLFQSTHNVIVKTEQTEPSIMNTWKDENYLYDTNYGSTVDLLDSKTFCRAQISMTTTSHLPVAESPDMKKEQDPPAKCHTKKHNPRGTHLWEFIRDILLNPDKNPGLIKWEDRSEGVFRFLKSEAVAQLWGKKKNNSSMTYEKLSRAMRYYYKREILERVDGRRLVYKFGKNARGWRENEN
# Outline: as §1
# [7] = target: SPI1 (Homo sapiens, UniProt P17947 1-270); settings: protein: recombinant; tags: N-terminal GST; dsDNA, one strand shown
# Outline: as §1
# [8] = target: SPIB (Homo sapiens, UniProt Q01892 1-262); settings: protein: recombinant; tags: N-terminal GST; dsDNA, one strand shown
# SPIB, sequence (Q01892 whole entry): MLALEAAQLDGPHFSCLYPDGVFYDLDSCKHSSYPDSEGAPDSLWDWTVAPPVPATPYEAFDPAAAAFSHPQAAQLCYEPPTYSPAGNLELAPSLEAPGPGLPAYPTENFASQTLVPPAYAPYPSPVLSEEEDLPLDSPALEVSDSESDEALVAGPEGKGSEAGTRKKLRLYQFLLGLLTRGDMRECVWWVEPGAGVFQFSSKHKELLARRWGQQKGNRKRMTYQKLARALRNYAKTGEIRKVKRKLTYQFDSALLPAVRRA
# Outline: as §1
# [9] = target: T6, ELK3 (Homo sapiens, UniProt P41970 1-407); settings: protein: recombinant; tags: N-terminal GST; dsDNA, one strand shown
# T6 sequence: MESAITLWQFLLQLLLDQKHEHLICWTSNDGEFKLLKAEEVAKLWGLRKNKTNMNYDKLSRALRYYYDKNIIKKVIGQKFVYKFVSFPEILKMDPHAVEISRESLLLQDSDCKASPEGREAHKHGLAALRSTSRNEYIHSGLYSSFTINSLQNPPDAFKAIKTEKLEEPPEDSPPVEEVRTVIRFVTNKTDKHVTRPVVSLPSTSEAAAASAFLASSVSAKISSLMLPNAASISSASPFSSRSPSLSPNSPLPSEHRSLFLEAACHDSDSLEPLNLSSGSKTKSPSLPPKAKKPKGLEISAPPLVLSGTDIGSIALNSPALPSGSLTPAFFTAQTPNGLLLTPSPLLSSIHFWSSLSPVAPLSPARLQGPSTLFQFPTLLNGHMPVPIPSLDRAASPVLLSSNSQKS
# Outline: as §1
# [10] = target: T7, FEV (Homo sapiens, UniProt Q99581 1-238); settings: protein: recombinant; tags: N-terminal GST; dsDNA, one strand shown
# T7 sequence: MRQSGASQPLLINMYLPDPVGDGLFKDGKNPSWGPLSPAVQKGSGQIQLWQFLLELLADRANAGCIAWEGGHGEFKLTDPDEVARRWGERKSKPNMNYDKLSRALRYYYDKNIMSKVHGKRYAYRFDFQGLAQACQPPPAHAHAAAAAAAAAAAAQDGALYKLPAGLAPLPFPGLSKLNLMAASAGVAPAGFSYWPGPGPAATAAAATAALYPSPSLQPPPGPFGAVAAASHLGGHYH
# Outline: as §1
# [11] = target: ETV5 (Homo sapiens, UniProt P41161 1-510); settings: protein: recombinant; tags: N-terminal GST; dsDNA, one strand shown
# ETV5, sequence (P41161 whole entry): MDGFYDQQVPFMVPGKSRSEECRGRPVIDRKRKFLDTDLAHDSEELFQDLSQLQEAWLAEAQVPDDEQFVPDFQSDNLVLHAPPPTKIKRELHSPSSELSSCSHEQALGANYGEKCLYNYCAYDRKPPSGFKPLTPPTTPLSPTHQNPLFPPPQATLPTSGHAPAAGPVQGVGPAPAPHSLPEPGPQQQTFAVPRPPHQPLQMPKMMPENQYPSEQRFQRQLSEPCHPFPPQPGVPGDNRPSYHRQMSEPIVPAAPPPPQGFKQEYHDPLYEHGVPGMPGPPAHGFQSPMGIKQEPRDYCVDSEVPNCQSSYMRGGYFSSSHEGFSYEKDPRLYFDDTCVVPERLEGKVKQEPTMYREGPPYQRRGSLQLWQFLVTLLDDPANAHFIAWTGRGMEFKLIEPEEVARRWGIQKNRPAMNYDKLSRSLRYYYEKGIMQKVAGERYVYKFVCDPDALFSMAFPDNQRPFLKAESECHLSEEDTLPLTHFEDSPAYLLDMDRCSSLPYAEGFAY
# Outline: as §1
# [12] = target: HSF1 (Homo sapiens, UniProt Q00613 1-529); settings: protein: recombinant; tags: N-terminal GST; chain copies: 3; dsDNA, one strand shown
# HSF1, sequence (Q00613 whole entry): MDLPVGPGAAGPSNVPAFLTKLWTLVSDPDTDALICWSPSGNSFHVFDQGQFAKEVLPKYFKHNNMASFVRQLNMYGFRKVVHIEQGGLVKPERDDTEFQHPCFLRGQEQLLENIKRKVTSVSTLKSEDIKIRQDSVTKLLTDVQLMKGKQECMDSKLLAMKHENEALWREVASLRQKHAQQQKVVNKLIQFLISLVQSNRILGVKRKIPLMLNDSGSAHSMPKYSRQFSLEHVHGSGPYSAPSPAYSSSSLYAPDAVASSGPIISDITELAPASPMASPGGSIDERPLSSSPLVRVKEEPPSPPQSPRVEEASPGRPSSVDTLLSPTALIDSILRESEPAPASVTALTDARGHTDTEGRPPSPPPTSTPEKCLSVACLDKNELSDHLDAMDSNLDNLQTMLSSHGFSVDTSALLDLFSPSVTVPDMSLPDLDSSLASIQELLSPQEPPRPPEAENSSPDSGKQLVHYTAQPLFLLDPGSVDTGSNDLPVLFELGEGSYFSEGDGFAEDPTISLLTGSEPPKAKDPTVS
# Outline: as §1
# [13] = target: T8, SPIC (Homo sapiens, UniProt Q8N5J4 1-248); settings: protein: recombinant; tags: N-terminal GST; dsDNA, one strand shown
# T8 sequence: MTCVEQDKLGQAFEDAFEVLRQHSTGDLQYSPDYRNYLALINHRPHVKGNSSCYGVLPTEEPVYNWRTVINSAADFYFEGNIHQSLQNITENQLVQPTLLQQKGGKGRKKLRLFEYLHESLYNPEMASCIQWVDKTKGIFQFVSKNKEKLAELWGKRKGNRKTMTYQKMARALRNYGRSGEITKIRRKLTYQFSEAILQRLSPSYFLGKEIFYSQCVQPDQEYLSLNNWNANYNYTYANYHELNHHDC
# Outline: as §1
# [14] = target: ELF4 (Homo sapiens, UniProt Q99607 1-663); settings: protein: recombinant; tags: N-terminal GST; dsDNA, one strand shown
# ELF4, sequence (Q99607 whole entry): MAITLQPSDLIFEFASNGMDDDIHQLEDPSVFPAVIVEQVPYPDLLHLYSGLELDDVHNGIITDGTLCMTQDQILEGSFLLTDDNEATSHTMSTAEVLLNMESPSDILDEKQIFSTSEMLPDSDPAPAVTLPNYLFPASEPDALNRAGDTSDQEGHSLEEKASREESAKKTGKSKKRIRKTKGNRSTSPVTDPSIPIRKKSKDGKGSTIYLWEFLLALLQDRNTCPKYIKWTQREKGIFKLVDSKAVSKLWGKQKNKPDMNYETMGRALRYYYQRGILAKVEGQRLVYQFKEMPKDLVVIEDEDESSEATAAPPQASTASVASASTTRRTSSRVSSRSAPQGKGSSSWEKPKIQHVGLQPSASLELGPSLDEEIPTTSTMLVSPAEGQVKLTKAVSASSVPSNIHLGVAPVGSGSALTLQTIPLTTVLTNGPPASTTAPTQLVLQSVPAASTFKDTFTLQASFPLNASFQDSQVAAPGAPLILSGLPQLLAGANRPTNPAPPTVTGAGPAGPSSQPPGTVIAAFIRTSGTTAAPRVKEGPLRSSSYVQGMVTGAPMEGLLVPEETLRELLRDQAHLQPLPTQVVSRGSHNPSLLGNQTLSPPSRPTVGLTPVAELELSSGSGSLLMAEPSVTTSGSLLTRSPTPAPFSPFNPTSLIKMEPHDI
# Outline: as §1
# [15] = target: T9, ELK4 (Homo sapiens, UniProt P28324-2 1-405); settings: protein: recombinant; tags: N-terminal GST; dsDNA, one strand shown
# T9 sequence: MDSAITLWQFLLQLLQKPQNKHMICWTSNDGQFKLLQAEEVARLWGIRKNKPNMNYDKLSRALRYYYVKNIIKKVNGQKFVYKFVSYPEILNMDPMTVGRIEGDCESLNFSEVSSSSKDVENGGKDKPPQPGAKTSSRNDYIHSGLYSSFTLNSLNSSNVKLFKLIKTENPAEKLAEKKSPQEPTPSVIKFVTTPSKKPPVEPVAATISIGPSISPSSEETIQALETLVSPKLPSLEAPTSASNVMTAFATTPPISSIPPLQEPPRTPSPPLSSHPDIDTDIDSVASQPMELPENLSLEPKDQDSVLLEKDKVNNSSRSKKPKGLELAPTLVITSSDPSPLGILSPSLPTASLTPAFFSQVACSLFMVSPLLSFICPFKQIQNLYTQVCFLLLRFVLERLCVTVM
# Outline: as §1
# [16] = target: T10, ETV2 (Homo sapiens, UniProt O00321 1-342); settings: protein: recombinant; tags: N-terminal GST; dsDNA, one strand shown
# T10 sequence: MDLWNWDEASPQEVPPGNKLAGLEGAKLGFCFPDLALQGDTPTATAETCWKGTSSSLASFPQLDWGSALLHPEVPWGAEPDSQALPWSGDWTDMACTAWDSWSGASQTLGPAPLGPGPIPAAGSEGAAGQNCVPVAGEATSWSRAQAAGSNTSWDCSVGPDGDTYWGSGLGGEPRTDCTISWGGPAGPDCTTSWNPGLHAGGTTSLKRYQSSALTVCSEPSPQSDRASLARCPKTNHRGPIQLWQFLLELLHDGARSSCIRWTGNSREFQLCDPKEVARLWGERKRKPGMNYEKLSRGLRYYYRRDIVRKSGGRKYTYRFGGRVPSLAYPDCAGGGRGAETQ
# Outline: as §1
# [17] = target: T11, ELF3 (Homo sapiens, UniProt P78545 1-371); settings: protein: recombinant; tags: N-terminal GST; dsDNA, one strand shown
# T11 sequence: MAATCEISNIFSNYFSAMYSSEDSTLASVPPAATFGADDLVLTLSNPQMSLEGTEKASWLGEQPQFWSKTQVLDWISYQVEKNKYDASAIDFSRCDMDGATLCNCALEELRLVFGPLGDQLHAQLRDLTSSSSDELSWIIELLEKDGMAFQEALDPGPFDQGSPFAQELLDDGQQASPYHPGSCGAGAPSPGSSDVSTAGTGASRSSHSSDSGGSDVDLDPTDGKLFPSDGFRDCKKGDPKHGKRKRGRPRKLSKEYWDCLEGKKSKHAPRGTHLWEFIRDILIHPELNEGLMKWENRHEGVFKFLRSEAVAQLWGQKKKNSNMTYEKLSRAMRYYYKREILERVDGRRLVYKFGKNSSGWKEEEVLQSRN
# Outline: as §1
# [18] = target: CRX (Homo sapiens, UniProt O43186 1-299); settings: protein: recombinant; tags: N-terminal GST; dsDNA, one strand shown
# CRX, sequence (O43186 whole entry): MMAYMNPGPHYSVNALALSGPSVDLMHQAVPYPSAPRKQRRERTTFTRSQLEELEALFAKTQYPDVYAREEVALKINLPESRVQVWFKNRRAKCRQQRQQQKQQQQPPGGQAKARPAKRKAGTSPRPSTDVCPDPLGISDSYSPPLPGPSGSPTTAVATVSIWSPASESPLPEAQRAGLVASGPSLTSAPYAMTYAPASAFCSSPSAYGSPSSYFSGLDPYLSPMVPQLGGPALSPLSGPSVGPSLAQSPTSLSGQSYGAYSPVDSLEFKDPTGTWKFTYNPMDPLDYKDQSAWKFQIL
# Outline: as §1
# [19] = target: ETV1 (Homo sapiens, UniProt P50549 1-477); settings: protein: recombinant; tags: N-terminal GST; dsDNA, one strand shown
# ETV1, sequence (P50549 whole entry): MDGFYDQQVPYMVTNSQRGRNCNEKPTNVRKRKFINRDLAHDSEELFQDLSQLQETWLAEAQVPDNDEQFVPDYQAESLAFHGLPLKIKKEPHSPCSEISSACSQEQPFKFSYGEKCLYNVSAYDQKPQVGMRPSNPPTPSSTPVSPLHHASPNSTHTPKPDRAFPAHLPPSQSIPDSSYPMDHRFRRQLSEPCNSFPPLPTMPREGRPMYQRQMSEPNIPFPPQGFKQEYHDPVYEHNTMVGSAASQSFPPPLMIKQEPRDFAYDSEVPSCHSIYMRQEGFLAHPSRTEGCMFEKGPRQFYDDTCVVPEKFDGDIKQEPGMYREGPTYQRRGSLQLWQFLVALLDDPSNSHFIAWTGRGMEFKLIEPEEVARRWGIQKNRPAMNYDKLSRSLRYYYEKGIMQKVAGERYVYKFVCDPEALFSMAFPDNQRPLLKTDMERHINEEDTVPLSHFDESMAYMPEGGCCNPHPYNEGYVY
# Outline: as §1
sequence,measurement,setting,value
CGACTC,binding signal,[1],"1.37 fold enrichment (6-mer frequency, TF over GST control)"
same,binding signal,[2],"1.42 fold enrichment (6-mer frequency, TF over GST control)"
same,binding signal,[3],"1.53 fold enrichment (6-mer frequency, TF over GST control)"
same,binding signal,[4],"1.39 fold enrichment (6-mer frequency, TF over GST control)"
same,binding signal,[5],"1.45 fold enrichment (6-mer frequency, TF over GST control)"
same,binding signal,[6],"1.43 fold enrichment (6-mer frequency, TF over GST control)"
same,binding signal,[7],"1.35 fold enrichment (6-mer frequency, TF over GST control)"
same,binding signal,[8],"1.56 fold enrichment (6-mer frequency, TF over GST control)"
same,binding signal,[9],"1.43 fold enrichment (6-mer frequency, TF over GST control)"
same,binding signal,[10],"1.42 fold enrichment (6-mer frequency, TF over GST control)"
same,binding signal,[11],"1.44 fold enrichment (6-mer frequency, TF over GST control)"
same,binding signal,[12],"1.37 fold enrichment (6-mer frequency, TF over GST control)"
same,binding signal,[13],"1.64 fold enrichment (6-mer frequency, TF over GST control)"
same,binding signal,[14],"1.41 fold enrichment (6-mer frequency, TF over GST control)"
same,binding signal,[15],"1.35 fold enrichment (6-mer frequency, TF over GST control)"
same,binding signal,[16],"1.34 fold enrichment (6-mer frequency, TF over GST control)"
same,binding signal,[17],"1.25 fold enrichment (6-mer frequency, TF over GST control)"
same,binding signal,[18],"1.31 fold enrichment (6-mer frequency, TF over GST control)"
same,binding signal,[19],"1.41 fold enrichment (6-mer frequency, TF over GST control)"
